In PubChem BioAssay one finds outcome data, which are given here for 39 compounds.

Molecules are shown by their SMILES. Entries with a potency or affinity are not part of this list. The source made the active and inactive calls.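 How the source made its calls, unless noted: active means a dose-response fit showing signal loss, with half-maximal concentration no higher than twice the top tested dose; inconclusive means flat fit between 30% and 70% signal loss, or poor fit; inactive means the rest.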

The nature of one experiment: C. neoformans lysis by adenylate kinase leakage – AK release luminescence, cherry-picks, dose response (AID 687000;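 active means fitted dose curve reaches 40% lysis signal rise at or below the highest valid concentration tested for that sample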;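 further: luminescent detection of adenylate kinase leaking from lysed yeast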). The conditions noted are these: 4 h, 100% = twice the neutral-control signal; series mostly up to 15 µM.
For `Cc1ccc(CSc2ncnc3c2cnn3-c2ccccc2)cc1`, the compound was called inactive.
For `O=C(NC(=S)Nc1ccccc1N1CCOCC1)c1ccc([N+](=O)[O-])cc1`, the outcome was inactive.
On to `C[C@H]1CN([C@@H](C)CO)C(=O)c2cc(C#CC3(O)CCCC3)cnc2O[C@@H]1CN(C)Cc1cccnc1`, for which the result was inactive.
Turning to `Cc1cccc(OCC(=O)NCc2ccccc2)c1`, the call was inactive.
On to `CCN(C(=O)CSc1ncnc2c1cnn2-c1ccccc1)C1CCS(=O)(=O)C1` (stereo not drawn), for which the outcome was inactive.
For the compound `CN1c2ccc(Br)cc2[C@@H]2[C@@H](CCN2C(=O)Cc2cccnc2)[C@@H]1CO`, the result was inactive.
For the compound `Fc1ccccc1CNC(=S)NCc1ccc(Cl)cc1`, the compound was called inactive.
As to `COc1cc(C(=O)NC(=S)Nc2ccccc2N2CCOCC2)cc(OC)c1OC`, the result was inactive.
With `COc1ccc(C#Cc2ccc3c(c2)O[C@H](CN(C)C(C)=O)[C@@H](C)CN([C@@H](C)CO)S3(=O)=O)cc1`, the result was inactive.
Same read-out and setting: then `O=C(Nc1ccc(N2CCOCC2)cc1N1CCOCC1)c1cccc([N+](=O)[O-])c1`, with “inactive”; and `CC(C)Oc1cccc(C(=O)NC(=S)Nc2ccccc2N2CCOCC2)c1`, with “inactive”; and `O=C(C[C@@H]1CC[C@H](NC(=O)Cc2ccccn2)[C@@H](CO)O1)NCCc1ccccc1`, with “inactive”.
On to `Cc1cc(C)c(NC(=O)CN2CCN3CCCC3C2)c(C)c1` (stereo not drawn), for which the call was inactive.
On to `C[C@H](NC(=O)C[C@@H]1C=C[C@H](NC(=O)CN2CCOCC2)[C@H](CO)O1)c1ccccc1`, for which the compound was called inactive.
Turning to `C#CCN(C(=O)c1ccc(OC2CCN(C(=O)CCOC)CC2)cc1)C1CCCCC1`, the compound was called inactive.
Regarding `CCNC(=O)CN(c1ccc(Cl)cc1)S(=O)(=O)c1ccccc1`, the result was inactive.
On the same count and under the same terms, then `CNC[C@H]1Oc2cc(Br)ccc2S(=O)(=O)N([C@H](C)CO)C[C@H]1C`, with “inactive”; and `C[C@H]1CN([C@@H](C)CO)S(=O)(=O)c2ccc(Br)cc2O[C@H]1CN(C)S(=O)(=O)c1ccccc1F`, with “inactive”; and `Cc1noc(C)c1NC(=O)N(C)C[C@H]1Oc2ccc(NC(=O)C3CC3)cc2CC(=O)N([C@@H](C)CO)C[C@H]1C`, with “inactive”.
On to `CCCNC(=O)[C@H]1[C@H](CO)[C@H]2Cn3c(cccc3=O)[C@@H]1N2C(=O)Nc1cc(F)ccc1F`, for which the call was inactive.
The same measure, in the same setting: the value for `Cc1noc(C)c1NC(=O)N(C)C[C@H]1Oc2ccc(N(C)C)cc2C(=O)N([C@H](C)CO)C[C@@H]1C` was “inactive”; that for `Cc1c(C(=O)NC(=S)Nc2ccc(N3CCOCC3)cc2)cccc1[N+](=O)[O-]` was “inactive”.
Same read-out and setting: the value for `O=C(c1cccs1)N1CCN(c2nc3ccccc3s2)CC1` was “inactive”.
Regarding `CC(NC(=O)COc1ccccc1-c1ccccc1)c1ccccc1` (stereo not drawn), the result was inactive.
For `CCCC(=O)N1CCC1(C)C(=O)Nc1cc(C)ccc1C` (stereo not drawn), the compound was classed as inactive.
As for `COC(=O)C1=C(C)N(Cc2ccccc2)C(=O)N[C@H]1c1cccc(F)c1`, the compound was called inactive.
For the compound `CC(C)(C)SCCNC(=O)CN(c1ccccc1)S(=O)(=O)c1ccccc1`, the call was inactive.
For the compound `Cc1cc(C)c(NC(=O)CNC(=O)CNC(=O)C2CCCCC2)c(C)c1`, the result was inactive.
As for `COCCN1C(=O)CCC1(C)C(=O)Nc1c(C)cccc1C` (stereo not drawn), the outcome was inactive.
Still for that read-out and setting: the value for `O=C(CN(c1ccccc1)S(=O)(=O)c1ccccc1)Nc1ccc(F)cc1` was “inactive”; that for `C[C@H](CO)N1C[C@H](C)[C@@H](CN(C)C(=O)Nc2ccc3c(c2)OCO3)Oc2ccc(NS(=O)(=O)c3cccs3)cc2C1=O` was “inactive”; that for `CNC[C@H]1OCCCC[C@H](C)Oc2ccc(NC(=O)Cc3ccccc3)cc2C(=O)N([C@H](C)CO)C[C@@H]1C` was “inactive”.
`O=C(CN(c1ccc(F)cc1)S(=O)(=O)c1ccccc1)NCCSC1CCCCC1`: the call was inactive.
`C[C@@H]1CN([C@@H](C)CO)S(=O)(=O)c2ccc(C3=CCCC3)cc2O[C@@H]1CN(C)Cc1ccccc1F`: the compound was classed as inactive.
On the same count and under the same terms, the value for `COc1ccc(NC(=O)CN2CCN(S(=O)(=O)c3ccc(C(C)C)cc3)CC2)cc1OC` was “inactive”; that for `C[C@H](CO)N1C[C@H](C)[C@H](CN(C)S(=O)(=O)c2cn(C)cn2)Oc2ncc(/C=C/c3ccccc3)cc2C1=O` was “inactive”; that for `CCCC(=O)Nc1ccc2c(c1)OC[C@@H](C)N(Cc1ccccn1)C[C@@H](C)[C@H](OC)CN(C)C2=O` was “inactive”.
Same read-out and setting: then `O=C(CSc1nc(CCC2CCCC2)nc2ccccc12)NCc1ccc2c(c1)OCO2`, with “inactive”.
On to `C[C@@H]1CCCCO[C@@H](CN(C)C(=O)NC2CCCCC2)[C@H](C)CN([C@@H](C)CO)C(=O)c2cc(NS(=O)(=O)c3cn(C)cn3)ccc2O1`, for which the outcome was inactive.

A further experiment can be described thus: viability loss in HepG2 hepatoma cells – cell-based, cherry-picks, set 2, cytotoxicity control, dose response (AID 687002). Particulars: ATP luminescence (CellTiter-Glo), 48 h; series mostly up to 26 µM.
On to `Cc1ccc(CSc2ncnc3c2cnn3-c2ccccc2)cc1`, for which the outcome was inactive.
Consider `O=C(NC(=S)Nc1ccccc1N1CCOCC1)c1ccc([N+](=O)[O-])cc1`, for which the outcome was inactive.
In the case of `C[C@H]1CN([C@@H](C)CO)C(=O)c2cc(C#CC3(O)CCCC3)cnc2O[C@@H]1CN(C)Cc1cccnc1`, the compound was classed as inactive.
`Cc1cccc(OCC(=O)NCc2ccccc2)c1`: the compound was classed as inactive.
Same read-out and setting: the value for `CCN(C(=O)CSc1ncnc2c1cnn2-c1ccccc1)C1CCS(=O)(=O)C1` (stereo not drawn) was “inactive”.
For the compound `CN1c2ccc(Br)cc2[C@@H]2[C@@H](CCN2C(=O)Cc2cccnc2)[C@@H]1CO`, the call was inactive.
For `Fc1ccccc1CNC(=S)NCc1ccc(Cl)cc1`, the call was inactive.
As to `COc1cc(C(=O)NC(=S)Nc2ccccc2N2CCOCC2)cc(OC)c1OC`, the compound was called inactive.
As to `COc1ccc(C#Cc2ccc3c(c2)O[C@H](CN(C)C(C)=O)[C@@H](C)CN([C@@H](C)CO)S3(=O)=O)cc1`, the outcome was inactive.
Take `O=C(Nc1ccc(N2CCOCC2)cc1N1CCOCC1)c1cccc([N+](=O)[O-])c1`: the outcome was inactive.
Turning to `CC(C)Oc1cccc(C(=O)NC(=S)Nc2ccccc2N2CCOCC2)c1`, the outcome was inactive.
`O=C(C[C@@H]1CC[C@H](NC(=O)Cc2ccccn2)[C@@H](CO)O1)NCCc1ccccc1`: the compound was called inactive.
With `Cc1cc(C)c(NC(=O)CN2CCN3CCCC3C2)c(C)c1` (stereo not drawn), the compound was classed as inactive.
The same measure, in the same setting: then `C[C@H](NC(=O)C[C@@H]1C=C[C@H](NC(=O)CN2CCOCC2)[C@H](CO)O1)c1ccccc1`, with “inactive”; and `C#CCN(C(=O)c1ccc(OC2CCN(C(=O)CCOC)CC2)cc1)C1CCCCC1`, with “inactive”.
For `CCNC(=O)CN(c1ccc(Cl)cc1)S(=O)(=O)c1ccccc1`, the compound was called inactive.
On the same count and under the same terms, the value for `CNC[C@H]1Oc2cc(Br)ccc2S(=O)(=O)N([C@H](C)CO)C[C@H]1C` was “inactive”.
As to `C[C@H]1CN([C@@H](C)CO)S(=O)(=O)c2ccc(Br)cc2O[C@H]1CN(C)S(=O)(=O)c1ccccc1F`, the outcome was inactive.
`Cc1noc(C)c1NC(=O)N(C)C[C@H]1Oc2ccc(NC(=O)C3CC3)cc2CC(=O)N([C@@H](C)CO)C[C@H]1C`: the outcome was inactive.
`CCCNC(=O)[C@H]1[C@H](CO)[C@H]2Cn3c(cccc3=O)[C@@H]1N2C(=O)Nc1cc(F)ccc1F`: the compound was classed as inactive.
As for `Cc1noc(C)c1NC(=O)N(C)C[C@H]1Oc2ccc(N(C)C)cc2C(=O)N([C@H](C)CO)C[C@@H]1C`, the call was inactive.
As for `Cc1c(C(=O)NC(=S)Nc2ccc(N3CCOCC3)cc2)cccc1[N+](=O)[O-]`, the outcome was inactive.
Consider `O=C(c1cccs1)N1CCN(c2nc3ccccc3s2)CC1`, for which the compound was called inactive.
Regarding `CC(NC(=O)COc1ccccc1-c1ccccc1)c1ccccc1` (stereo not drawn), the compound was classed as inactive.
Take `CCCC(=O)N1CCC1(C)C(=O)Nc1cc(C)ccc1C` (stereo not drawn): the outcome was inactive.
`COC(=O)C1=C(C)N(Cc2ccccc2)C(=O)N[C@H]1c1cccc(F)c1`: the compound was called inactive.
For the compound `CC(C)(C)SCCNC(=O)CN(c1ccccc1)S(=O)(=O)c1ccccc1`, the compound was classed as inactive.
Turning to `Cc1cc(C)c(NC(=O)CNC(=O)CNC(=O)C2CCCCC2)c(C)c1`, the result was inactive.
Turning to `COCCN1C(=O)CCC1(C)C(=O)Nc1c(C)cccc1C` (stereo not drawn), the compound was classed as inactive.
For the compound `O=C(CN(c1ccccc1)S(=O)(=O)c1ccccc1)Nc1ccc(F)cc1`, the result was inactive.
With `C[C@H](CO)N1C[C@H](C)[C@@H](CN(C)C(=O)Nc2ccc3c(c2)OCO3)Oc2ccc(NS(=O)(=O)c3cccs3)cc2C1=O`, the call was inactive.
Same read-out and setting: then `CNC[C@H]1OCCCC[C@H](C)Oc2ccc(NC(=O)Cc3ccccc3)cc2C(=O)N([C@H](C)CO)C[C@@H]1C`, with “inactive”; and `O=C(CN(c1ccc(F)cc1)S(=O)(=O)c1ccccc1)NCCSC1CCCCC1`, with “inactive”.
On to `C[C@@H]1CN([C@@H](C)CO)S(=O)(=O)c2ccc(C3=CCCC3)cc2O[C@@H]1CN(C)Cc1ccccc1F`, for which the compound was called inactive.
With `COc1ccc(NC(=O)CN2CCN(S(=O)(=O)c3ccc(C(C)C)cc3)CC2)cc1OC`, the compound was classed as inactive.
For `C[C@H](CO)N1C[C@H](C)[C@H](CN(C)S(=O)(=O)c2cn(C)cn2)Oc2ncc(/C=C/c3ccccc3)cc2C1=O`, the compound was called inactive.
Consider `CCCC(=O)Nc1ccc2c(c1)OC[C@@H](C)N(Cc1ccccn1)C[C@@H](C)[C@H](OC)CN(C)C2=O`, for which the call was inactive.
As to `O=C(CSc1nc(CCC2CCCC2)nc2ccccc12)NCc1ccc2c(c1)OCO2`, the result was inactive.
The same measure, in the same setting: then `C[C@@H]1CCCCO[C@@H](CN(C)C(=O)NC2CCCCC2)[C@H](C)CN([C@@H](C)CO)C(=O)c2cc(NS(=O)(=O)c3cn(C)cn3)ccc2O1`, with “inactive”.
